Screening data from PubChem.
Compounds with a hit are over-represented: about 1.1% of the library has one in this group of screens.
RXFP1 antagonist – qHTS Assay for Antagonists of the Relaxin Receptor RXFP1 | actives 0.59% (n = 350,000) | HEK293-RXFP1, relaxin-stimulated cAMP HTRF, 30 min; active compounds read low | activity change, negative = inhibition, % at 57.5 µM | AID 1259400, 2018;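 active means activity change of -60% or lower, but not beyond a set lower limit; inconclusive means change between -60% and -40%, or beyond the set limit; inactive means change above -40%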; further: on the % scale 0 is the no-effect control and ±100 the full control effect
gsp antagonist – qHTS for Antagonists of gsp, the Etiologic Mutation Responsible for Fibrous Dysplasia/McCune-Albright Syndrome: qHTS; AID 624288, 2012; Potency, µM (doses to about 76.9 µM), inactives show at the top dose activity change, negative = inhibition, actives largely listed as inhibitors; actives 0.4% (n = 340,000); gsp-mutant cells, cAMP HTRF, 30 min; calls by dose curve; cell line not stated here;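 further: intracellular cAMP measured with PDE inhibitor Ro 20-1724 present during compound exposure; potency means the concentration at half of the fitted maximal effect; on the % scale 0 is the no-effect control and ±100 the full control effect; nearly all actives have a fitted effect of over 65% in size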
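G418-selected cells were plated in DMEM/10% FBS for 16-24 h at 37C, then treated with compounds plus the PDE inhibitor […] (300 uM solution added) for 30 min at 37C. Intracellular cAMP was measured by HTRF after 30 min lysis at room temperature.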
ASM inhibitor – Inhibitors of Secretory Acid Sphingomyelinase (S-ASM): qHTS; Sphingomyelin phosphodiesterase (Homo sapiens), P17405; placental ASM, HMU-PC fluorogenic substrate, 60 min; Potency, µM (top dose mostly 57.5 µM), for the others: top-dose activity change, negative = inhibition, hits mostly inhibitors; actives 0.006% (n = 340,000); further: potency means the concentration at half of the fitted maximal effect
Target sequence (P17405 47-631 limits assumed): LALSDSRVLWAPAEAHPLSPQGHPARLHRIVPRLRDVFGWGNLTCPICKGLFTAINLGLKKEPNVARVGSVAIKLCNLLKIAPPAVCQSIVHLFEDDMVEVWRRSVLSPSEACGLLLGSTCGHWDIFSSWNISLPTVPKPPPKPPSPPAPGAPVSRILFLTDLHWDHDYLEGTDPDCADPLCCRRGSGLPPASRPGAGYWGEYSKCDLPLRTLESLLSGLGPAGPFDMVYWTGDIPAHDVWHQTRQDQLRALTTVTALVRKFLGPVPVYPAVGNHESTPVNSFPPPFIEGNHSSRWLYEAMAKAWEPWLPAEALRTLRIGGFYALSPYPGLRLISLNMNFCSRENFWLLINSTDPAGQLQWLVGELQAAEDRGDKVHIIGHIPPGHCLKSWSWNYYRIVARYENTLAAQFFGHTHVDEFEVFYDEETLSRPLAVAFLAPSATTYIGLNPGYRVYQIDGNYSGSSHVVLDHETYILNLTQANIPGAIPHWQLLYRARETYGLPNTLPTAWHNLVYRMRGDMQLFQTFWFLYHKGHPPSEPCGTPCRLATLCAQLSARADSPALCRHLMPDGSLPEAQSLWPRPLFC
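Fluorogenic HMU-PC substrate (9 uM final) is turned over by placental ASM in 60 min at 37 C after a 10 min compound preincubation. Reaction ended by alkaline stop (pH 10), with fluorescence read at 386/447 nm.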
Integrin act MD – qHTS for Activators of Integrin-Mediated Alleviation for Muscular Dystrophy; alpha7betagal myoblasts, beta-gal FDG fluorescence, 48 h; Potency, µM (top dose mostly 38.3 µM), for the others: top-dose activation, most hits filed as activators; actives 0.064% (n = 350,000);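 further: potency means the concentration at half of the fitted maximal effect; 100% = response of the positive control SU9516; nearly all actives have a fitted effect of over 60% in size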
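Alpha7betagal+/- myoblasts (passage 13) were plated 16-24 hr, then exposed to compounds (1:260 dilution of DMSO stock) for 48 hours at 37C. After MPER lysis, β-galactosidase reporter activity was read as FDG fluorescence (ex 480/em 540) after 30 minutes.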
gsp agonist – qHTS for Agonist of gsp, the Etiologic Mutation Responsible for Fibrous Dysplasia/McCune-Albright Syndrome: qHTS. actives 0.13% (n = 340,000). Potency, µM (titrated, usually from 76.9 µM), for the others: at the highest dose activation (cAMP increase), usual class: activators. gsp mutant cells, cAMP HTRF, 30 min; active means well fitted activation curve with a large enough effect; inconclusive means small, poorly fitted or top-dose-only effect, or another doubt; inactive means no such curve, though single readings can be large or run the other way; cell line not stated here;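 further: phosphodiesterase inhibitor Ro 20-1724 added with compounds to block cAMP breakdown; potency means the concentration at half of the fitted maximal effect; nearly all actives have a fitted effect of over 60% in size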
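Cells in DMEM/10% FBS with G418 were pretreated with compounds in DMSO plus […] (300 uM stock) for 30 min at 37C. cAMP was measured by HTRF (cAMP-d2 plus anti-cAMP antibody-K) after 30 min at room temperature.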
RXFP1 agonist – qHTS Assay for Agonists of the Relaxin Receptor RXFP1 | Relaxin receptor 1 (Homo sapiens), Q9HBX9 | HEK293T-RXFP1 cAMP TR-FRET, 30 min; response scale: percent of porcine relaxin response, buffer zero | Potency, µM (titrated, usually from 57.5 µM), for the others: at the top dose activation, hits mostly activators | actives 0.3% (n = 370,000); further: potency means the concentration at half of the fitted maximal effect; on the % scale 0 is the no-effect control and ±100 the full control effect; nearly all actives have a fitted effect of over 60% in size
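HEK293 cells stably expressing RXFP1, treated 30 min at 37C with compounds plus PDE4 inhibitor Ro 20174; cAMP measured by HTRF TR-FRET. Normalized to buffer and 29 nM porcine relaxin; EC50 by Hill fit.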
Active calls of the source: *; ? = inconclusive; nt = no result shown; [ ] = another dose, or the depositor's remark. Unless noted, the call rests on the fitted dose curve; in most records, active means well fitted curve in the direction sought with a large enough effect; inconclusive means small, poorly fitted or top-dose-only effect, or another doubt; inactive means no such curve, though single readings can be large; an effect the other way counts as inactive or inconclusive.

SMILES	RXFP1 antagonist	gsp antagonist	ASM inhibitor	Integrin act MD	gsp agonist	RXFP1 agonist
CCOC(=O)c1cccc(NC(=O)c2oc3c(c2C)-c2nn(CC)cc2CC3)c1	-13.7	nt	nt	nt	nt	1.2%
Cc1cc(C(=O)COC(=O)c2ccc(O)cc2O)c(C)n1-c1ccc(OC(F)F)cc1	?	-18.5%	-4.2%	-33.0%	-16.2%	0.4%
CNC(=O)[C@H]1O[C@@H](n2cnc3c(NCc4cccc(I)c4)ncnc32)[C@H](O)[C@@H]1O	nt	-0.5%	-9.2%	nt	nt	15.8µM*
COc1ccc(C2=NC(C)(C)N(CC(=O)Nc3cccc(C)c3)C2=O)cc1	-16.6	nt	nt	nt	nt	1.5%
COC(=O)c1cccc(Nc2ncnc3ccc(C)cc23)c1	6.4	-9.0%	5.2%	-2.9%	25.1%	2.8%
CC(C)(C)N/C=C(\C#N)S(=O)(=O)c1ccc(Br)cc1	6.6	1.8%	0.1%	11.2µM*	4.1%[15.4 µM]	0.4%
CN(C)S(=O)(=O)Oc1ccsc1C(=O)Nc1cccc(Cl)c1Cl	3.3	?	-0.3%	7.2%	-28.7%	-0.4%
Cn1c(CNC(=O)c2ccco2)nnc1SCC(=O)c1ccccc1	-7.3	1.4%	1.7%	-15.2%	28.0%[15.4 µM]	-0.2%
CCOC(=O)c1ccc(NC(=O)C2=C(C)Nc3nc(SCc4ccc(Cl)cc4)nn3C2c2ccc(C)cc2)cc1 (centres undefined)	1.5	nt	nt	nt	nt	1.9%
CC(=O)c1cccc(NC(=O)c2ccc(-c3ccccc3[N+](=O)[O-])o2)c1	-17.3	44.7µM*	-3.9%	-24.1%	18.9%[15.4 µM]	0.0%
CCOC(=O)c1sc(NC(=O)Cc2ccc(C)cc2)nc1C	0.3	-3.2%	-4.3%	-9.5%	-3.4%	3.1%
CCOC(=O)c1c(C)[nH]c(C(=O)OCC(=O)N2c3ccccc3CC2C)c1C (centres undefined)	6.1	-18.8%	-13.2%	-10.5%	20.7%	0.9%
CCN(CC)S(=O)(=O)c1cccc(C(=O)Nc2nnc(C)s2)c1	6.1	-14.9%	5.5%	17.8%	21.0%[15.4 µM]	18.1%
O=C1NC(=S)N/C1=C\c1ccccc1OCc1ccc(C(=O)O)cc1	-2.3	5.5%	13.1%	?	1.3%[15.4 µM]	0.3%
CC(CNC(=O)c1cc(COc2ccc3ncccc3c2)on1)c1ccccc1 (centres undefined)	-32.4	31.6µM*	-7.0%	0.0%	-1.7%	-1.1%
CCOC(=O)c1cc(-c2ccccc2)n(CCC(=O)Nc2ccc(C(F)(F)F)cc2)c1C	-67.1*	nt	nt	nt	nt	1.2%
CN(C(=O)c1cncc(Br)c1)c1c(N)n(Cc2ccccc2)c(=O)[nH]c1=O	-69.5*	3.8%	9.9%	-15.9%	7.8%[15.4 µM]	-0.4%
O=C(Nc1ccccc1)c1nnsc1S(=O)c1ccc(Cl)cc1 (centres undefined)	-104.6*	-1.4%	?	-66.1%	-21.3%	0.2%
CCC(C(=O)NCCCN1CCOCC1)n1c2ccccc2c2nc(=O)cc(C)n21 (centres undefined)	-70.4*	0.2%	5.1%	-10.8%	10.3%	0.4%
CCOC(=O)c1sc(SCC(=O)Nc2ccc(N(C)C)cc2)nc1N	-0.1	28.2µM*	-1.3%	-11.2%	-1.2%	2.7%
COc1ccc(C2C(C(=O)c3cccs3)=C(O)C(=O)N2c2cccc(C)n2)cc1 (centres undefined)	7.3	-3.8%	9.9%	7.7%	30.0%[15.4 µM]	?
COc1cccc(NC(=O)Nc2nc(SC(C)(C)C)ns2)c1	-33.2	39.8µM*	-10.2%	-60.5%	-43.9%	1.0%
CCOC(=O)/C=c1\s/c(=C\c2ccc(-c3ccccc3)cc2)c(=O)n1CC(=O)NCc1ccc2c(c1)OCO2	-4.7	6.7%	4.9%	19.4%	-20.5%	0.5%
O=C(c1ccc(Cl)cc1)N1CCN(c2ccnc3cc(Cl)ccc23)CC1	-20.0	39.8µM*	-3.5%	-33.8%	11.3%[15.4 µM]	-0.7%
O=C(NC1CCN(Cc2ccccc2)CC1)c1ccccc1OCc1ccccc1	-4.2	-6.6%	-1.4%	0.0%	-23.2%	1.6%
SMILES	RXFP1 antagonist	gsp antagonist	ASM inhibitor	Integrin act MD	gsp agonist	RXFP1 agonist
COc1ccc2[nH]c3c(c2c1)CCN1C(=O)C(CC(=O)NCCC2=CCCCC2)C[C@H](C(=O)N2CCCCC2)[C@@]31C (some centres undefined)	nt	-14.4%	-5.8%	7.7%	nt	nt
COc1cc(C(=O)Oc2ccc3c(c2)OCC3=O)cc(OC)c1OC	-7.4	13.2%	3.4%	11.4%	-41.3%	-1.0%
COc1ccc(NC(=O)c2ccc(NC(=O)CCS(=O)(=O)c3cccs3)cc2)cc1	-96.7*	-8.3%	2.2%	-25.8%	-7.1%	0.4%
CC(C)c1ccc(-c2c(C#N)c(N)nc(SCC(=O)N3CCCCC3)c2C#N)cc1	9.4	37.8%	2.8%	7.0%	?	22.4µM*
COc1ccccc1C(=O)N(Cc1ccco1)Cc1ccccc1F	3.2	nt	nt	nt	nt	-2.9%
C(=N\Nc1nc(Nc2ccccc2)nc(Nc2ccccc2)n1)/c1ccncc1	-60.9*	6.3%	-1.1%	23.6%	27.8%	-1.0%
Nc1ccc2nc(SCc3ccc([N+](=O)[O-])cc3)sc2c1	-1.0	9.4%	-7.1%	-11.6%[7.66 µM]	4.8%	0.9%
CCC(CN)=C(c1ccccc1)c1ccccc1	-16.7	nt	nt	nt	nt	nt
CCCCNc1c(-c2ccc(OC)c(SC(C)CC)c2)nc2ccc(Cl)cn12 (centres undefined)	nt	-21.5%	33.3%	2.3%	5.1%	nt
Brc1ccc(-c2nn3c(-c4ccco4)nnc3s2)o1	-23.1	4.2%	14.5%	-13.5%	?	12.6µM*
O=C(NNc1cc(Br)c(O)c(Br)c1)c1ccccc1	-96.4*	-0.4%	-0.4%	-1.2%	5.3%[15.4 µM]	-0.4%
CCc1nnc(NC(=O)CSc2nc(-c3ccccc3)nc3ccccc23)s1	-1.4	18.8%	0.1%	2.1%	7.94µM*	7.5%
Cc1ccc(NC(=O)c2ccc(F)c(S(=O)(=O)N3CCOCC3)c2)cc1F	-13.0	35.5µM*	-7.0%	-26.9%	-46.0%	0.1%
CCc1ccc(NC(=O)CN2C(=O)C(c3ccc(F)cc3)=NC2(C)C)cc1	-12.5	nt	nt	nt	nt	-0.2%
Cc1ccc(C)c(OCC(O)CN2CCN(CCN3C(=O)c4cccc5cccc(c45)C3=O)CC2)c1 (centres undefined)	-18.6	-12.3%	-7.9%	-51.0%	-42.4%	0.1%
CC(=O)N=Cc1c(C)c(C#N)c(=O)n(C)c1O	-8.1	-1.9%	3.3%	?	18.5%	4.8%
Cc1cc(C)cc(NC(=O)N2CCC(N3CCCCC3)CC2)c1	9.3	nt	nt	nt	nt	-1.6%
O=C(c1nnsc1S(=O)c1ccc(Cl)cc1)N1CCOCC1 (centres undefined)	-10.2	-2.2%	-2.2%	-43.7%	3.3%[15.4 µM]	-3.9%
CC(=O)c1sc(N/N=C\c2c(O)ccc3ccccc23)nc1C	-82.2*	-6.0%	-7.4%	-1.6%	12.0%	nt
Cc1ccccc1C(=O)Nc1cccc(C(=O)OCc2cc(=O)n3nc(C4CC4)sc3n2)c1	3.1	nt	nt	nt	nt	4.2%
